# Only a selection was taken, and the strongest signals are over-represented in it overall.
# B1: Cohesin-hLangerin (Homo sapiens) (protein)
# chain: LDDLDAVRIKVDTVNAKPGDTVRIPVRFSGIPSKGIANCDFVYSYDPNVLEIIEIEPGDIIVDPNPDKSFDTAVYPDRKIIVFLFAEDSGTGAYAITKDGVFATIVAKVKEGAPNGLSVIKFVEVGGFANNDLVEQKTQFFDGGANVGDTTEPATPTTPVTTPTTTDDLDAASYPRFMGTISDVKTNVQLLKGRVDNISTLDSEIKKNSDGMEAAGVQIQMVNESLGYVRSQFLKLKTSVEKANAQIQILTRSWEEVSTLNAQIPELKSDLEKASALNTKIRALQGSLENMSKLLKRQNDILQVVSQGWKYFKGNFYYFSLIPKTWYSAEQFCVSRNSHLTSVTSESEQEFLYKTAGGLIYWIGLTKAGMEGDWSWVDDTPFNKVQSARFWIPGEPNNAGNNEHCGNIKAPSLQAWNDAPCDKTFLFICKRPYVPSEPHHHHHH
# Assays:
# Test in all cases: glycan array binding signal (z-score within array); higher = stronger binding
# Conditions in all cases: glycan notation: IUPAC condensed, linker removed
# [1] = molecular target: Fuc(a1-2)Gal(b1-3)[Fuc(a1-4)]GlcNAc(b1-2)Man(a1-3)[Fuc(a1-2)Gal(b1-3)[Fuc(a1-4)]GlcNAc(b1-2)Man(a1-6)]Man(b1-4)GlcNAc(b1-4)[Fuc(a1-6)]GlcNAc(b1-4)[Fuc(a1-6)]GlcNAc
# Outline: (§1)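 The binding signal is a Z-score computed within each array. Data were drawn from 3228 arrays in the Consortium for Functional Glycomics database, restricted to those with a known protein sequence. Scores were averaged over arrays of the same protein sequence at different concentrations or buffers, and over linkers, and negative values can be taken as non-binding.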
# [2] = molecular target: Fuc(a1-2)Gal6S(b1-4)Glc
# Outline: as §1
# [3] = molecular target: Fuc(a1-2)[Gal(a1-3)]Gal(b1-3)GlcNAc(b1-2)Man(a1-3)[Fuc(a1-2)[Gal(a1-3)]Gal(b1-3)GlcNAc(b1-2)Man(a1-6)]Man(b1-4)GlcNAc(b1-4)[Fuc(a1-6)]GlcNAc
# Outline: as §1
# [4] = molecular target: Fuc(a1-2)[Gal(a1-3)]Gal(b1-3)GlcNAc(b1-6)GalNAc
# Outline: as §1
# [5] = molecular target: Fuc(a1-2)[Gal(a1-3)]Gal(b1-4)GlcNAc(b1-2)Man(a1-3)[Fuc(a1-2)[Gal(a1-3)]Gal(b1-4)GlcNAc(b1-2)Man(a1-6)]Man(b1-4)GlcNAc(b1-4)[Fuc(a1-6)]GlcNAc
# Outline: as §1
# [6] = molecular target: Fuc(a1-2)[Gal(a1-3)]Gal(b1-4)GlcNAc(b1-3)[Fuc(a1-2)[Gal(a1-3)]Gal(b1-4)GlcNAc(b1-6)]GalNAc
# Outline: as §1
# [7] = molecular target: Fuc(a1-2)[Gal(a1-3)]Gal(b1-4)GlcNAc(b1-6)GalNAc
# Outline: as §1
# [8] = molecular target: Fuc(a1-2)[Gal(a1-4)]Gal(b1-4)GlcNAc
# Outline: as §1
# [9] = molecular target: Fuc(a1-2)[GalNAc(a1-3)]Gal(b1-3)GalNAc(a1-3)[Fuc(a1-2)]Gal(b1-4)GlcNAc
# Outline: as §1
# [10] = molecular target: Fuc(a1-2)[GalNAc(a1-3)]Gal(b1-3)GlcNAc(b1-2)Man(a1-3)[Fuc(a1-2)[GalNAc(a1-3)]Gal(b1-3)GlcNAc(b1-2)Man(a1-6)]Man(b1-4)GlcNAc(b1-4)[Fuc(a1-6)]GlcNAc
# Outline: as §1
# [11] = molecular target: Fuc(a1-3)[Gal(b1-4)]GlcNAc(b1-3)Gal(b1-4)[Fuc(a1-3)]GlcNAc
# Outline: as §1
# [12] = molecular target: Fuc(a1-3)[Gal(b1-4)]GlcNAc(b1-3)Gal(b1-4)[Fuc(a1-3)]GlcNAc(b1-3)Gal(b1-4)[Fuc(a1-3)]GlcNAc
# Outline: as §1
# [13] = molecular target: Gal(b1-3)GalNAc(a1-3)[Fuc(a1-2)]Gal(b1-4)Glc
# Outline: as §1
# [14] = molecular target: Gal(b1-3)GlcNAc(b1-2)Man(a1-3)[Gal(b1-3)GlcNAc(b1-2)Man(a1-6)]Man(b1-4)GlcNAc(b1-4)[Fuc(a1-6)]GlcNAc
# Outline: as §1
# [15] = molecular target: Gal(b1-3)GlcNAc(b1-2)Man(a1-3)[GlcNAc(b1-4)][Gal(b1-3)GlcNAc(b1-2)Man(a1-6)]Man(b1-4)GlcNAc(b1-4)GlcNAc
# Outline: as §1
# [16] = molecular target: Gal(b1-3)GlcNAc(b1-2)[Gal(b1-3)GlcNAc(b1-6)]Man(a1-6)[Gal(b1-3)GlcNAc(b1-2)Man(a1-3)]Man(b1-4)GlcNAc(b1-4)GlcNAc
# Outline: as §1
# [17] = molecular target: Gal(b1-3)GlcNAc(b1-3)Gal(b1-4)GlcNAc(b1-3)Gal(b1-4)GlcNAc(b1-2)[Gal(b1-3)GlcNAc(b1-3)Gal(b1-4)GlcNAc(b1-3)Gal(b1-4)GlcNAc(b1-6)]Man(a1-6)[Gal(b1-3)GlcNAc(b1-3)Gal(b1-4)GlcNAc(b1-3)Gal(b1-4)GlcNAc(b1-2)Man(a1-3)]Man(b1-4)GlcNAc(b1-4)[Fuc(a1-6)]GlcNAc
# Outline: as §1
# [18] = molecular target: Gal(b1-4)Glc
# Outline: as §1
# [19] = molecular target: Gal(b1-4)GlcNAc(b1-2)Man(a1-3)Man(b1-4)GlcNAc(b1-4)GlcNAc
# Outline: as §1
# [20] = molecular target: Gal(b1-4)GlcNAc(b1-2)Man(a1-3)[Gal(b1-4)GlcNAc(b1-2)Man(a1-6)][GlcNAc(b1-4)]Man(b1-4)GlcNAc(b1-4)[Fuc(a1-6)]GlcNAc
# Outline: as §1
# [21] = molecular target: Gal(b1-4)GlcNAc(b1-3)Gal(b1-3)GlcNAc
# Outline: as §1
# [22] = molecular target: Gal(b1-4)GlcNAc(b1-3)Gal(b1-4)GlcNAc(b1-2)[Gal(b1-4)GlcNAc(b1-3)Gal(b1-4)GlcNAc(b1-6)]Man(a1-6)[Gal(b1-4)GlcNAc(b1-3)Gal(b1-4)GlcNAc(b1-2)Man(a1-3)]Man(b1-4)GlcNAc(b1-4)GlcNAc
# Outline: as §1
# [23] = molecular target: Gal(b1-4)GlcNAc(b1-3)Gal(b1-4)GlcNAc(b1-3)Gal(b1-4)GlcNAc(b1-3)Gal(b1-4)GlcNAc(b1-3)Gal(b1-4)GlcNAc(b1-2)[Gal(b1-4)GlcNAc(b1-3)Gal(b1-4)GlcNAc(b1-3)Gal(b1-4)GlcNAc(b1-3)Gal(b1-4)GlcNAc(b1-3)Gal(b1-4)GlcNAc(b1-6)]Man(a1-6)[Gal(b1-4)GlcNAc(b1-3)Gal(b1-4)GlcNAc(b1-3)Gal(b1-4)GlcNAc(b1-3)Gal(b1-4)GlcNAc(b1-3)Gal(b1-4)GlcNAc(b1-2)Man(a1-3)]Man(b1-4)GlcNAc(b1-4)[Fuc(a1-6)]GlcNAc
# Outline: as §1
# [24] = molecular target: Gal(b1-4)GlcNAc(b1-3)GalNAc
# Outline: as §1
# [25] = molecular target: Gal3S4S(b1-4)GlcNAc
# Outline: as §1
# [26] = molecular target: Gal6S(b1-3)GlcNAc6S
# Outline: as §1
# [27] = molecular target: Gal6S(b1-4)Glc6S
# Outline: as §1
# [28] = molecular target: Gal6S(b1-4)GlcNAc
# Outline: as §1
# [29] = molecular target: Gal6S(b1-4)GlcNAc6S
# Outline: as §1
# [30] = molecular target: GlcNAc(a1-4)Gal(b1-4)GalNAc
# Outline: as §1
# [31] = molecular target: GlcNAc(b1-2)[GlcNAc(b1-4)]Man(a1-3)[GlcNAc(b1-4)][GlcNAc(b1-2)[GlcNAc(b1-6)]Man(a1-6)]Man(b1-4)GlcNAc(b1-4)[Fuc(a1-6)]GlcNAc
# Outline: as §1
# [32] = molecular target: GlcNAc(b1-3)Gal(b1-4)GlcNAc(b1-2)Man(a1-3)[GlcNAc(b1-3)Gal(b1-4)GlcNAc(b1-2)Man(a1-6)]Man(b1-4)GlcNAc(b1-4)GlcNAc
# Outline: as §1
# [33] = molecular target: GlcNAc(b1-3)Gal(b1-4)GlcNAc(b1-3)Gal(b1-4)GlcNAc(b1-2)[GlcNAc(b1-3)Gal(b1-4)GlcNAc(b1-3)Gal(b1-4)GlcNAc(b1-6)]Man(a1-6)[GlcNAc(b1-3)Gal(b1-4)GlcNAc(b1-3)Gal(b1-4)GlcNAc(b1-2)Man(a1-3)]Man(b1-4)GlcNAc(b1-4)[Fuc(a1-6)]GlcNAc
# Outline: as §1
# [34] = molecular target: Man(a1-2)Man(a1-2)Man(a1-6)[Man(a1-3)]Man
# Outline: as §1
# [35] = molecular target: Man(a1-2)Man(a1-3)[Man(a1-2)Man(a1-6)]Man(a1-6)[Man(a1-2)Man(a1-2)Man(a1-3)]Man
# Outline: as §1
# [36] = molecular target: Man(a1-2)Man(a1-3)[Man(a1-6)]Man(a1-6)[Man(a1-2)Man(a1-3)]Man(b1-4)GlcNAc(b1-4)GlcNAc
# Outline: as §1
# [37] = molecular target: Man(a1-2)Man(a1-6)[Man(a1-3)]Man(a1-6)[Man(a1-2)Man(a1-2)Man(a1-3)]Man(b1-4)GlcNAc(b1-4)GlcNAc
# Outline: as §1
# [38] = molecular target: Neu5Ac(a2-3)Gal
# Outline: as §1
# [39] = molecular target: Neu5Ac(a2-3)Gal(b1-3)GlcNAc(b1-3)GalNAc
# Outline: as §1
# [40] = molecular target: Neu5Ac(a2-3)Gal(b1-3)[Fuc(a1-4)]GlcNAc(b1-3)Gal(b1-4)[Fuc(a1-3)]GlcNAc
# Outline: as §1
# [41] = molecular target: Neu5Ac(a2-3)Gal(b1-4)GlcNAc(b1-2)[Neu5Ac(a2-3)Gal(b1-4)GlcNAc(b1-6)]Man(a1-6)[Neu5Ac(a2-3)Gal(b1-4)GlcNAc(b1-2)Man(a1-3)][GlcNAc(b1-4)]Man(b1-4)GlcNAc(b1-4)GlcNAc
# Outline: as §1
# [42] = molecular target: Neu5Ac(a2-3)Gal(b1-4)[Fuc(a1-3)]GlcNAc(b1-3)GalNAc
# Outline: as §1
# [43] = molecular target: Neu5Ac(a2-8)Neu5Ac(a2-3)Gal(b1-3)GalNAc(b1-4)[Neu5Ac(a2-3)]Gal(b1-4)Glc
# Outline: as §1
# [44] = molecular target: Neu5Ac(b2-6)Gal(b1-4)GlcNAc
# Outline: as §1
# [45] = molecular target: Neu5Gc(a2-8)Neu5Ac(a2-3)Gal(b1-4)GlcNAc
# Outline: as §1
# [46] = molecular target: Neu5Gc(a2-8)Neu5Gc(a2-6)Gal(b1-4)GlcNAc
# Outline: as §1
binder,measurement,setting,value
B1,glycan array binding signal (z-score),[1],0.805
same,glycan array binding signal (z-score),[2],-0.399
same,glycan array binding signal (z-score),[3],3.97
same,glycan array binding signal (z-score),[4],-0.238
same,glycan array binding signal (z-score),[5],3.4
same,glycan array binding signal (z-score),[6],1.3
same,glycan array binding signal (z-score),[7],-0.388
same,glycan array binding signal (z-score),[8],-0.301
same,glycan array binding signal (z-score),[9],-0.411
same,glycan array binding signal (z-score),[10],2.27
same,glycan array binding signal (z-score),[11],-0.026
same,glycan array binding signal (z-score),[12],-0.424
same,glycan array binding signal (z-score),[13],-0.311
same,glycan array binding signal (z-score),[14],0.003
same,glycan array binding signal (z-score),[15],4.37
same,glycan array binding signal (z-score),[16],4.81
same,glycan array binding signal (z-score),[17],5.37
same,glycan array binding signal (z-score),[18],-0.309
same,glycan array binding signal (z-score),[19],-0.352
same,glycan array binding signal (z-score),[20],-0.449
same,glycan array binding signal (z-score),[21],-0.419
same,glycan array binding signal (z-score),[22],3.41
same,glycan array binding signal (z-score),[23],0.332
same,glycan array binding signal (z-score),[24],-0.438
same,glycan array binding signal (z-score),[25],-0.417
same,glycan array binding signal (z-score),[26],5.12
same,glycan array binding signal (z-score),[27],4
same,glycan array binding signal (z-score),[28],3.76
same,glycan array binding signal (z-score),[29],4.85
same,glycan array binding signal (z-score),[30],-0.401
same,glycan array binding signal (z-score),[31],-0.2
same,glycan array binding signal (z-score),[32],-0.336
same,glycan array binding signal (z-score),[33],4.94
same,glycan array binding signal (z-score),[34],5.38
same,glycan array binding signal (z-score),[35],6.69
same,glycan array binding signal (z-score),[36],-0.429
same,glycan array binding signal (z-score),[37],6.34
same,glycan array binding signal (z-score),[38],-0.391
same,glycan array binding signal (z-score),[39],-0.31
same,glycan array binding signal (z-score),[40],3.62
same,glycan array binding signal (z-score),[41],-0.447
same,glycan array binding signal (z-score),[42],0.356
same,glycan array binding signal (z-score),[43],-0.417
same,glycan array binding signal (z-score),[44],-0.412
same,glycan array binding signal (z-score),[45],-0.431
same,glycan array binding signal (z-score),[46],-0.412

# — the supplement of paper PMC8728848
